From PubChem
An excerpt weighted towards active compounds, which were near 2.9% of everything screened.
PME-1 primary: blocks human protein phosphatase methylesterase 1; Q9Y570; recombinant PME-1, FP-Rh probe fluorescence polarization; inhibition, % at 5.9 µM; 0.53% of 320,000 active;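 active = inhibition above the campaign mean of all compounds plus 3 SD, cut at about 26% in these data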;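 note: competitive labeling of PME-1 active site by serine hydrolase directed probe; 0% = PME-1 with DMSO and 100% = wells lacking PME-1 enzyme; inhibitors block probe labeling so polarization falls and inhibition rises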
pPAFAH inh: inhibitors of human plasma PAF acetylhydrolase (pPAFAH); Q13093; inhibition, % at 3.39 µM; 1.5% of 330,000 active; recombinant pPAFAH, FP-rhodamine probe fluorescence polarization;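 active = inhibition above the mean inhibition across the screen plus 3 SD, cut at about 25% in these data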;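 note: inhibitors block binding of the rhodamine activity-based probe so polarization drops; 0% = enzyme with DMSO and 100% = wells lacking pPAFAH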
Target sequence (Q13093 whole entry, looked up): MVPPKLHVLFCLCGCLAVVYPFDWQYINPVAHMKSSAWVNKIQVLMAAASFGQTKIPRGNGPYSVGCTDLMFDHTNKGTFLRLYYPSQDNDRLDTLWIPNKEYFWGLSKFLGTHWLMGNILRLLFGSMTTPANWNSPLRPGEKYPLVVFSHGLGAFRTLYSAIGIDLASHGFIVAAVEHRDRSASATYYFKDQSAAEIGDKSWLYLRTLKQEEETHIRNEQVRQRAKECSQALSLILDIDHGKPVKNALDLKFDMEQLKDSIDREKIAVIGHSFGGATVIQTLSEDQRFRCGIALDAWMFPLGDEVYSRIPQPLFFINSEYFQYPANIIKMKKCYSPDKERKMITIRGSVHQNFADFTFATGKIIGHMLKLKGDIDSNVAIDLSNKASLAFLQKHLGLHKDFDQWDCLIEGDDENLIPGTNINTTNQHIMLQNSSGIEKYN
PAFAH1B3 inh: blocks human PAF acetylhydrolase 1B catalytic subunit 3. Q15102. recombinant PAFAH1B3, FP-rhodamine probe, fluorescence polarization. inhibition, % at 3.39 µM. 0.28% of 340,000 active. AID 492972;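 active = inhibition above the screen-wide average of all tested compounds plus 3 SD, cut at about 25% in these data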;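 note: 0% = enzyme with DMSO only and 100% = wells lacking PAFAH1B3 protein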
PAFAH2 FP inh: inhibitors of human PAFAH2; 0.99% of 340,000 active; inhibition, % at 3.39 µM; recombinant PAFAH2, FP-rhodamine activity probe, fluorescence polarization; AID 492956;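 active = inhibition above the mean over all tested compounds plus 3 SD, cut at about 30% in these data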;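 note: inhibitors block probe labeling of enzyme so polarization drops; 0% = enzyme with DMSO and 100% = wells lacking PAFAH2 protein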
Fam108B counter: counter-screen for RBBP9 inhibitors: inhibitors of mouse Fam108B. recombinant Fam108B, FP-Rh probe fluorescence polarization. inhibition, % at 9.51 µM. 0.33% of 300,000 active;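 active = inhibition above the screen mean inhibition plus 3 SD, computed separately per campaign, cut at about 18% in these data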;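 note: inhibitors lower polarization as less probe binds the enzyme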
PAFAH1B2 FP inh: inhibitors of human PAFAH1B2. AID 492953. inhibition, % at 3.39 µM. 1.2% of 340,000 active. P68402. recombinant PAFAH1B2, FP-rhodamine activity probe, fluorescence polarization;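 active = inhibition above the mean of all tested compounds plus 3 SD, cut at about 24% in these data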;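 note: 0% = enzyme with DMSO and 100% = wells lacking PAFAH1B2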
Target sequence (P68402 whole entry, looked up): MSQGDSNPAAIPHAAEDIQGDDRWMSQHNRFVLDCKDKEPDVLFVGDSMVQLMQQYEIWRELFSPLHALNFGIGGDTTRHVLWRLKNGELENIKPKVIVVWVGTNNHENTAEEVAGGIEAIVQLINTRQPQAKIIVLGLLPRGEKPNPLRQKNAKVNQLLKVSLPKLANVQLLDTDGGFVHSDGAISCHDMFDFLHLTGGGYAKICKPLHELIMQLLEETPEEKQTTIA
Fam108b inh conf: confirmation of mouse Fam108b serine hydrolase inhibitors | shares compounds with Fam108B counter | recombinant Fam108b, FP-Rh probe fluorescence polarization | inhibition, % at 9.51 µM | 44% of 930 active | AID 1978;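 active = inhibition above a limit from the primary screen, the mean over all compounds plus 3 SD, cut at about 19% in these data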;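 note: 0% = median of active Fam108b wells and 100% = catalytically dead S170A mutant; inhibitors free the probe so polarization falls as inhibition rises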
Fam108b inh: mouse ABHD17B inhibition; shares compounds with Fam108B counter; recombinant Fam108b, gel-based ABPP, fluorophosphonate probe; inhibition, % at 20 µM; 44% of 260 active; in the data active = inhibition above about 40%
pPAFAH FP conf: confirmation of human plasma PAF acetylhydrolase (pPAFAH) inhibitors. 72% of 2,300 active. AID 463230. shares compounds with pPAFAH inh. recombinant pPAFAH, FP-Rh probe fluorescence polarization. inhibition, % at 3.39 µM;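 active = mean inhibition of the triplicate above the hit cutoff set for the earlier primary screen, cut at about 25% in these data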;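 note: 0% = enzyme with DMSO and 100% = wells lacking pPAFAH enzyme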
The depositor's hits bear a star; · = no result shown.

SMILES | PME-1 primary | pPAFAH inh | PAFAH1B3 inh | PAFAH2 FP inh | Fam108B counter | PAFAH1B2 FP inh | Fam108b inh conf | pPAFAH FP conf | others
CC1(C)CC(=O)C2=C(C1)c1c(ccc3ccccc13)NC2c1cc([N+](=O)[O-])cc([N+](=O)[O-])c1O (stereo not given) | -5 | 41* | 20 | 35* | 26* | 29* | 57* | 79* | Fam108b inh=50*
O=C(NN1C(=O)/C(=C/C=C/c2ccco2)SC1=S)c1ccncc1 | -27 | 72* | · | · | 41* | · | 10 | 16
O=c1ccccn1Cc1c(F)cccc1Cl | -1 | 3 | 11 | 5 | -2 | 4 | · | ·
CCNc1ccc2noc3c2c1C(=O)c1ccccc1-3 | 111* | 106* | 104* | 114* | 115* | 114* | 149* | 99* | Fam108b inh=95*
O=C(O)C1Nc2ccc(Br)cc2C2C=CCC12 (stereo not given) | -14 | 70* | 40* | 79* | 55* | 47* | 35* | 61* | Fam108b inh=40*
O=C1NC(=Nc2ccccc2)SC1Cc1ccccc1 (stereo not given) | 0 | 4 | · | · | 0 | · | · | ·
Cc1nc(S/C(=C/c2ccc(-c3cc(Cl)ccc3C)o2)C(=O)O)n[nH]1 | 34* | 47* | 25 | 28 | 25* | 13 | 18* | 56*
COc1ccc(NC(=O)c2cc(-c3ccco3)nc3ccccc23)cc1S(=O)(=O)N1CCOCC1 | -6 | -13 | 7 | 11 | 5 | 2 | · | ·
O=C(Nc1cc(S(=O)(=O)N2CCCC2)ccc1Cl)C1=COCCO1 | 7 | 8 | 2 | -5 | 0 | 4 | · | ·
O=[N+]([O-])c1cccc(N/N=C/c2cccc(O)c2O)c1 | 41* | 60* | 17 | 8 | 26* | -2 | 11 | 66*
COc1cc2nc(CN3CCN(S(=O)(=O)c4ccc(Cl)cc4)CC3)[nH]c(=O)c2cc1OC | 11 | 1 | 10 | 6 | 0 | 6 | · | ·
Cc1nn(C)cc1CNCc1ccc(OCC(O)CN(C)Cc2ccccc2)cc1 (stereo not given) | -4 | -1 | 5 | 1 | -1 | -2 | · | ·
COC(=O)C(C)NC(=O)C12CC3CC(CC(C3)C1)C2 (stereo not given) | -7 | 1 | 3 | 5 | -3 | 3 | · | ·
CCCCNc1c2c3c(cccc3n(C)c1=O)C(=O)c1ccccc1-2 | 75* | 43* | 63* | 75* | 45* | 53* | 49* | 48* | Fam108b inh=25
Cc1ccc(S(=O)(=O)N2CCCCC2)cc1NC(=O)c1ccc2c(c1)OCO2 | -1 | 8 | -2 | 10 | -11 | -5 | · | ·
COc1ccc(Nc2nnc(SC(C(=O)Nc3ccc(OC)c(Cl)c3)c3ccccc3)s2)cc1 (stereo not given) | 52* | 35* | -17 | 13 | 38* | 4 | 25* | 17
CCCn1nc([N+](=O)[O-])c(C(C#N)c2nc3ccccc3o2)c(Cl)c1=O (stereo not given) | 27* | 69* | 28* | 46* | 29* | 39* | 14 | 58*
COc1cccc(NS(=O)(=O)c2ccc3c(c2)C2C=CCC2C(c2ccc(C(=O)O)cc2)N3)c1 (stereo not given) | -16 | 61* | 40* | 68* | 43* | 36* | 16 | 61*
CC(OC(=O)c1ccc(O)cc1)C(=O)Nc1cc(C(F)(F)F)ccc1Cl (stereo not given) | -6 | -1 | 1 | -2 | -4 | 4 | · | ·
CCN(CC)C(=O)C1c2ccccc2Oc2ccccc21 | 70* | 39* | 16 | 7 | 47* | 4 | 3 | -1
COCC(=O)Nc1ccccc1-c1ccccc1 | 5 | 2 | 5 | 8 | -1 | 3 | · | ·
Cc1ccc(C2Nc3ccc4ccccc4c3C3=C2C(=O)CC(C)(C)C3)o1 (stereo not given) | -1 | 11 | 11 | -5 | 6 | 3 | · | ·
Cc1cc(C)nc(NS(=O)(=O)c2ccc(NC(=O)C3COc4ccccc4O3)cc2)n1 (stereo not given) | -3 | 4 | · | · | -13 | · | · | ·
COc1ccc(OC)c(-c2c3cc(O)c(=O)cc-3oc3cc(O)c(O)cc23)c1 | 59* | 93* | 58* | 73* | 73* | 74* | 110* | 85*
Nc1cc(C(=O)O)c(N)c2c1C(=O)c1ccccc1C2=O | 86* | 74* | 73* | 66* | 73* | 56* | 84* | 54* | Fam108b inh=40*
SMILES | PME-1 primary | pPAFAH inh | PAFAH1B3 inh | PAFAH2 FP inh | Fam108B counter | PAFAH1B2 FP inh | Fam108b inh conf | pPAFAH FP conf | others
COc1ccccc1NC(=O)c1cc(S(=O)(=O)N2CCC3(CC2)OCCO3)ccc1F | -6 | 1 | 6 | 5 | -5 | 10 | · | ·
COc1ccc(-c2nc3c(n2O)CCc2c-3no[n+]2[O-])cc1 | 17 | 2 | 8 | 3 | 3 | 2 | · | ·
Cc1ccc(NS(=O)(=O)c2ccc(N3CCN(c4ccc(O)cc4)CC3)c([N+](=O)[O-])c2)c(C)c1 | 23 | 57* | 1 | 17 | 21* | 3 | 9 | 46*
O=C(N/N=C/c1ccc(-c2ccc(S(=O)(=O)Nc3ncccn3)cc2)o1)c1cc2ccccc2cc1O | -3 | 78* | 35* | 34* | 24* | 25* | 20* | 76*
CC(=O)c1ccc(N(C(=O)Cn2nnc3ccccc32)C(C(=O)NCc2ccccc2)c2ccccn2)cc1 (stereo not given) | 9 | 0 | 4 | -2 | 3 | 7 | · | ·
COc1ccc(/C=N\NC(=O)c2cc(O)c(O)c(O)c2)cc1COc1ccc(C(=O)OCC(C)C)cc1 | 42* | 85* | 26* | 31* | 28* | 13 | 31* | 87*
O=C(Cc1cccc2ccccc12)Nc1nc(-c2cccc([N+](=O)[O-])c2)cs1 | 14 | -1 | 4 | 2 | 20* | 3 | 9 | ·
COc1cc(/C=N/NC(=O)c2ccc(CN3C(=O)c4cccc5cccc3c45)cc2)cc(OC)c1O | 17 | 38* | 19 | -14 | 31* | 9 | 22* | 20
COc1ccc(NS(=O)(=O)c2ccc(N/N=C(\C)c3ccncc3)c([N+](=O)[O-])c2)cc1 | 28* | 57* | 17 | 0 | 23* | 7 | -3 | 55*
O=C(O)CCNc1ccc(NCCC(=O)O)c2c1C(=O)c1ccccc1C2=O | 27* | 62* | 25 | 46* | 36* | 16 | 26* | 19
O=C(O)CCCNc1cc(N2CCN(C(=O)c3ccco3)CC2)c2noc3c2c1C(=O)c1ccccc1-3 | 6 | 57* | 18 | 21 | 35* | 14 | 41* | 31* | Fam108b inh=75*
Cc1ccc(S(=O)(=O)N(CC(=O)NCc2ccccc2)C(=O)N2CCN(C)CC2)cc1 | · | · | 11 | 8 | · | 6 | · | ·
CCOC(=O)C1CCCN(C(=O)C2c3ccccc3Oc3ccccc32)C1 (stereo not given) | 66* | 55* | 43* | 54* | 41* | 24* | 6 | 9
